Most compounds without a hit are left out; they make up all but 9.2% or so of the library.
ELG1 DNA repair – qHTS screen for small molecules that inhibit ELG1-dependent DNA repair in human embryonic kidney (HEK293T) cells expressing luciferase-tagged ELG1 | HEK293T ELG1-luciferase reporter, luminescence, 16 h; DNA damage induced by 5-fluorouridine | Potency, µM (top dose mostly 46.1 µM), without a hit: at the highest dose activity change, negative = inhibition, hits mostly inhibitors | 2.3% of 330,000 active; further: on the % scale 0 is the no-effect control and ±100 the full control effect; nearly all actives have a fitted effect of over 55% in size
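Step one: seed 2,000 cells per well. Step two: pin-transfer compound or DMSO alongside 5-fluorouridine. Step three: incubate 16 hr, 37 °C, 5% CO2. Step four: add ONE-Glo, wait 30 min, read luminescence.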
ELG1 genotoxic – qHTS screen for small molecules that induce genotoxicity in human embryonic kidney (HEK293T) cells expressing luciferase-tagged ELG1; HEK293T ELG1-luciferase reporter, luminescence, 16 h; Potency, µM (highest dose often 46 µM), for the others: at the top dose activity change, positive = activation, usual class: activators; 1.3% of 330,000 active; AID 504466, 2011; further: % of control where 0% means no effect; nearly all actives have a fitted effect of over 60% in size
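HEK293T cells expressing luciferase-tagged ELG1 were treated with compound or DMSO for 16 hr at 37°C. Luciferase activity was then read after 30 min with ONE-Glo at room temperature; rising signal flags genetic stress.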
NPC1 prom act – qHTS Assay for NPC1 Promoter Activators; Huh7 NPC1 promoter luciferase reporter, 24 h; Potency, µM (series often up to 9.22 µM), for the others: at the top dose activation, usual class: activators; 2.4% of 320,000 active; further: % of control where 0% means no effect; nearly all actives have a fitted effect of over 60% in size
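NPC1 promoter–luciferase Huh7 cells; 24 h compound; luminescence.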
SMN2 splice enh – qHTS Assay for Enhancers of SMN2 Splice Variant Expression; HEK293 SMN2-luciferase splicing reporter, luminescence, 30-36 h; Potency, µM (top dose mostly 46.1 µM), for inactives: top-dose activity change, positive = activation, hits mostly activators; 2.8% of 210,000 active; AID 1458, 2008; further: % of control where 0% means no effect; nearly all actives have a fitted effect of over 55% in size
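qHTS luciferase splicing reporter: luminescence rises when SMN2 exon 7 is included in transfected HEK293 cells. Compound exposure lasted 30-36 h at 37C, with 4.5 mM final sodium butyrate as control, followed by a ONE-Glo read.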
FLuc modulator – qHTS profiling assay for firefly luciferase inhibitor/activator using purifed enzyme and Km concentrations of substrates (counterscreen for miR-21 project); Luciferin 4-monooxygenase (Photinus pyralis), P08659; purified FLuc, Km substrates, luminescence inhibition; Potency, µM (doses to about 57.5 µM), inactives show top-dose activity change, negative = inhibition, most hits filed as inhibitors; 6.9% of 360,000 active; AID 588342, 2011;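 further: plate controls were vehicle for no effect and reference inhibitor for full effect; nearly all actives have a fitted effect of over 55% in size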
Target sequence (P08659 whole entry, looked up): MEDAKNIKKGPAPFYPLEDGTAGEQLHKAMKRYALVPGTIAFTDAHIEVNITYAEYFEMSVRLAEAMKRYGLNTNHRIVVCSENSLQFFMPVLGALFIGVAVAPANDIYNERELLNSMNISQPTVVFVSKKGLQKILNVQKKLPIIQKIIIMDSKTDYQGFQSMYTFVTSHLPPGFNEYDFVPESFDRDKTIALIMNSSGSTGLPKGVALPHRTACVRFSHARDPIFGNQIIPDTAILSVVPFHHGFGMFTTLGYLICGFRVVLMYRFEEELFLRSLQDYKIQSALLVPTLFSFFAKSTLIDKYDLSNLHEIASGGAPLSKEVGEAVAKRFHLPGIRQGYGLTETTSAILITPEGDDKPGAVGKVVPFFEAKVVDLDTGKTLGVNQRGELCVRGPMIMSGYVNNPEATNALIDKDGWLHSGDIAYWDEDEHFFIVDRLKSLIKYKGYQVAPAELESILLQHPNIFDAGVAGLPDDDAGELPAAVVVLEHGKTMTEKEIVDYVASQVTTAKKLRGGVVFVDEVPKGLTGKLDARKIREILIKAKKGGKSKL
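Purified P. pyralis luciferase (10nM final) with 10uM D-luciferin and 10uM ATP (Km levels) in 50mM Tris acetate pH 7.5, 10mM Mg acetate, 0.01% Tween-20, 0.05% BSA; qHTS 6-point titration, ~60 µM downward; luminescence read.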
Rab9 promoter act – qHTS Assay for Rab9 Promoter Activators | Potency, µM (titrated, usually from 9.22 µM), for the others: at the top dose activation, negative = inhibition, most hits filed as activators | 2.8% of 320,000 active | Huh7 Rab9 promoter-luciferase reporter, luminescence, 24 h; further: % of control where 0% means no effect; nearly all actives have a fitted effect of over 60% in size
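Using Huh7 cells stably transfected with Rab9 promoter–luciferase, compounds were incubated 24 h at 37 °C, 5% CO2; luciferase luminescence was read 10 min after reagent addition.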
Starred values were filed as active, the others as inactive; ? = inconclusive; . = not tested or not shown; [ ] = another dose, or the depositor's remark. The call rests on the fitted dose curve; in most records, active means well fitted curve in the direction sought with a large enough effect; inconclusive means small, poorly fitted or top-dose-only effect, or another doubt; inactive means no such curve, though single readings can be large; an effect the other way counts as inactive or inconclusive. Potency means the concentration at half of the fitted maximal effect.

SMILES	ELG1 DNA repair	ELG1 genotoxic	NPC1 prom act	SMN2 splice enh	FLuc modulator	Rab9 promoter act
CC(C)(C)c1ccc(Oc2ccc(NC(=O)c3ccco3)cn2)cc1	-22.1%	-9.8%	-12.4%	.	?	-32.4%
Cc1ccc(Cn2c(C)c3cnn(CC(=O)NC4CCCC4)c(=O)c3c2C)cc1	?	11.9%	?	.	?	1.26µM*
COc1cccc(N2CCN(S(=O)(=O)c3ccc(-c4cc(C(F)(F)F)on4)s3)CC2)c1	.	.	.	.	-0.4%	.
COc1cc2c(cc1NC(=O)C(C)Sc1cccc[n+]1[O-])oc1ccccc12 (stereo not given)	?	14.0%	?	10µM*	?	?
O=C1/C(=C/c2cccs2)Cc2ccccc21	?	?	21.4%	.	3.79µM*	18.7%
Cc1ccc(NC(=O)C2=C(O)c3sccc3N(C)S2(=O)=O)cc1	?	5.0%	6.0%	?	8.49µM*	19.5%
Cc1cc2ncn(/N=C/c3ccc(-c4ccccc4)o3)c2cc1C	-4.6%	-3.9%	-1.7%	16.4%	23.9µM*	7.6%
COc1ccc(/C=C/C(=O)c2ccoc2)cc1	?	5.8%	19.7%	-15.2%	4.26µM*	22.7%
CCOC(=O)c1c(NC(=O)c2cc(C(C)C)on2)sc(C)c1C	.	.	.	0.2%	-15.3%	.
O=C(CN1CCN(c2ccccn2)CC1)Nc1ccc(OC(F)(F)F)cc1	-12.4%	-4.6%	-0.6%	.	-0.5%	-4.2%
CC(C)(C)N1C(=O)Cc2c1nc(N)c1c(N)nc(N3CCCCC3CO)c(C#N)c21 (stereo not given)	18.4%	2.0%	24.3%	1.5%	8.49µM*	23.0%
C=CCn1c(-c2sccc2C)n[nH]c1=S	-2.3%	-1.0%	0.0%	-15.2%	-6.8%	-5.2%
Cn1c2ccccc2c2ncn(CCCN3CCOCC3)c(=O)c21	12.5%	15.3%	-3.5%	?	-0.8%	2.8%
Cn1c(Cl)c(/C=N/OC(=O)c2ccc(Cl)cc2)c2ccccc21	10.1%	-1.5%	9.5%	-8.7%	3.38µM*	-1.9%
Cn1c(C(=O)N/N=C/c2ccccc2)cc2ccccc21	?	?	?	.	2.69µM*	2.82µM*
Cn1cnc(S(=O)(=O)N2CCC(C(=O)NCc3ccc(F)cc3)CC2)c1	.	.	.	.	-0.1%	.
COc1cc(NC(=O)c2ccc(Br)o2)c(C(=O)O)cc1OC	9.2%	2.1%	-0.9%	17.6%	21.3µM*	-1.3%
CCOc1cccc2c1OC(c1cc(OC)c(OC)c(OC)c1)N1N=C(c3ccc(C)o3)CC21 (stereo not given)	?	?	20.8%	?	3.01µM*	25.1%
Cc1cc(C)c(C)c(S(=O)(=O)NCC(=O)Nc2ccccc2F)c1C	-1.7%	-1.4%	-1.3%	.	0.2%	0.0%
Cc1ccnc2nc(NC(=O)c3ccccc3Cl)nn12	.	.	.	15.8%	-11.4%	.
Cc1c(NC(=O)c2cccc(NC(=O)COc3cccc(Br)c3)c2)c(=O)n(-c2ccccc2)n1C	23.1µM*	-11.1%	.	.	.	.
O=C(CCSc1ccc(Cl)cc1)c1ccco1	-9.2%	-8.6%	-2.3%	.	21.3µM*	-2.1%[1.84 µM]
CCCS(=O)(=O)NCCc1csc(-c2ccc(OC)c(OC)c2)n1	0.0%	-5.7%	-0.7%	.	3.4%	-3.7%
COc1ccc(/C=C/c2nnc(NC(=O)COc3ccccc3)s2)cc1	0.1%	-0.5%	3.9%	.	-3.4%	-1.2%
CCNS(=O)(=O)c1ccc(NC(=O)Nc2ccc3c(c2)OCO3)cc1	17.7%	8.7%	13.5%	.	?	9.0%
SMILES	ELG1 DNA repair	ELG1 genotoxic	NPC1 prom act	SMN2 splice enh	FLuc modulator	Rab9 promoter act
COc1ccc(OC)c(-c2cc(C(=O)N3CCN(c4ncccn4)CC3)c3ccccc3n2)c1	13µM*	-7.6%	2.5%	-21.2%	-2.0%	9.3%
CC/C(C)=N\Nc1nc(-c2cc3cc(OC)ccc3oc2=O)cs1	?	17.2%	?	.	16.9µM*	?
Oc1ccc(/C=N/n2c(COc3ccccc3)n[nH]c2=S)c(O)c1	10.9%	2.5%	-8.7%	.	-6.8%	-7.0%
NNc1nc2c(-c3ccc(F)cc3)nnn2c2ccccc12	?	?	3.98µM*	5.01µM*	4.78µM*	2.82µM*
O=C(NCc1ccco1)c1ccc(-c2ccccc2Cl)o1	?	16.5%	2.4%	29.2%	16.9µM*	30.0%
CCCOc1ccc(OC(=O)c2ccc(Br)o2)cc1	-6.1%	2.8%	-3.8%	-6.6%	9.53µM*	-2.5%
COc1cc(CCC(=O)OCC(=O)Nc2ccc(F)c(F)c2F)cc(OC)c1OC	?	3.2%	0.3%	.	-0.3%	5.0%
O=C(Nc1cccc(Cl)c1)c1ccc(F)c(S(=O)(=O)N2CCN(c3ccccn3)CC2)c1	13µM*	-0.8%	-4.9%	-35.9%	-2.5%	-5.8%
CCCc1nn(C)c(C(=O)Nc2ccc(C(C)(C)C)cc2)c1Cl	-13.1%	-2.6%	-5.4%	-4.5%	?	-2.6%
O=C(CSc1nnc(N2CCCC2)n1-c1ccccc1Cl)N1CCN(c2ccccn2)CC1	-13.8%	-2.3%	0.5%	.	5.3%	-7.8%
COCCn1c(N)c(N(Cc2ccccc2)C(=O)CSCC(=O)Nc2ccc(C)cc2)c(=O)[nH]c1=O	25.0%	1.6%	8.4%	.	2.7%	-4.6%
CCOc1ccc(N(C)C(=O)CCc2nnc3ccc(N4CCC5(CC4)OCCO5)nn23)cc1	2.9%	1.9%	-0.4%	.	0.8%	-0.1%
COc1ccc(Cl)cc1-n1nnc(-c2nc(-c3ccccc3)no2)c1C	.	.	.	.	15.1µM*	.
Cn1c(SCC(=O)c2ccccc2)nnc1-c1ccncc1	?	3.2%	1.2%	3.3%	-0.5%	-4.3%
Cc1ccc(/C=N/Nc2nnc(Cc3ccccc3)c(=O)[nH]2)o1	0.5%	3.4%	-4.1%	5.1%	0.9%	-4.5%
CC(OC(=O)c1cc(S(=O)(=O)N2CCOCC2)ccc1F)C(=O)NCc1ccc2c(c1)OCO2 (stereo not given)	-1.2%	-0.3%	-2.8%	.	-0.9%	2.1%
Cc1cc(NC(=O)c2ccc(Cl)cc2)c(C)cc1O	?	14.2%	2.5%	.	23.9µM*	21.5%
Oc1cccc(Nc2nc(NCC3CCCO3)c3ccccc3n2)c1 (stereo not given)	20.6µM*	-24.3%	1.7%	0.6%	?	-5.9%
C[C@@H]1CN([C@@H](C)CO)C(=O)c2cc(NS(=O)(=O)c3cccs3)ccc2O[C@H]1CN(C)Cc1ccc(C(F)(F)F)cc1	16.4µM*	-3.4%	.	.	.	.
CCCc1cc(=O)[nH]c(SCC(=O)N2CCC(C)CC2)n1	-3.3%	-2.1%	0.1%	.	1.5%	-0.1%
CCNC(=S)NNC(=O)c1csc(C(C)C)c1	?	13.7%	21.8%	11.2µM*	-22.8%	?
